Reference: PubChem BioAssay
Inconclusive results are not listed. Calls of active or inactive are those of the source.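 Rule for the calls, unless noted: active = viability at or below 10% of carrier control in both of two separate runs; inconclusive = viability at or below 10% in only one of the two runs; inactive = the rest.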

What was measured:
[1] = reducers of endogenous Her2 protein level, primary screen, SKBR3 breast tumor cells, AlphaScreen, ATP viability (AID 461;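 active = Her2 level under about 52% in both replicate screens, with viability over 70% of control, limit read from the data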;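 for Her2 level: lower value means less Her2 protein in the cells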;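 for viability: percent of carrier control wells set as 100% viability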); settings: 18-24 h, measured here: SKBR3 viability, ATP luminescence, at 10 µM
[2] = biological target: Receptor tyrosine-protein kinase erbB-2 (Homo sapiens) (UniProt P04626); assay: as above; settings: 18-24 h, at 10 µM, stronger effect = lower value
[3] = SK-BR-3 cell growth inhibitors, pilot screen, 24 h, human (AID 572); settings: SK-BR-3 viability, CellTiter-Glo luminescence, at 10 µM, stronger effect = lower value;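 note: compound exposure lasted between 18 and 24 h rather than exactly 24 h; 100% = carrier-treated control wells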
[4] = HUVEC growth inhibition – cell-based, human, primary screen (AID 575;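 active = viability at or below 30% in both replicate assays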;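 note: 100% = median of untreated cell wells with 0.1% DMSO on each plate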); settings: HUVEC proliferation, CellTiter-Glo luminescence, 72 h; at 10 µM; stronger effect = lower value
[5] = growth inhibitors of H69AR lung tumor, primary screen, human, duplicate replicates (AID 580;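 active = viability at or under a set limit in both replicates, limit being median viability minus 3 SD, cut at about 48% in these data, passing the limit was not always enough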;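 note: 100% = mean luminescence of untreated wells and 0% = no signal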); settings: H69AR lung tumor cells viability, ATP luminescence, 72 h; at 10 µM; stronger effect = lower value
[6] = reversal of MRP1-mediated doxorubicin resistance, pilot screen, H69AR cells, doxorubicin co-treatment (AID 601;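 active = viability loss from added drug above about 55%, and viability with drug at most 40%, in both replicates, limit read from the data, passing the limit was not always enough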); settings: CellTiter-Glo, 72 h, at 10 µM; for differential viability (reversal): stronger effect = higher value
[7] = 384-well plate pilot, post-Golgi transport modulator project, inhibition of yeast transport mutant growth (AID 636; in the data active = inhibition above about 31%); settings: absorbance 615 nm, about 18 h, stronger effect = higher value
[8] = growth suppression of yeast trafficking mutant, preliminary HTS, modulators of trafficking downstream of Golgi apparatus project, 1536-format plate, OD 615 nm (AID 637; in the data active = inhibition above about 30%); settings: yeast transport mutant growth, absorbance 615 nm, 18 h; stronger effect = higher value
[9] = OD615 S. cerevisiae growth inhibition, permissive medium, pilot counter-assay, permissive growth control for S. cerevisiae lifespan shortening project (AID 705;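 active = growth inhibition above 25% in both replicates, a cutoff set 3 SD above the mean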); settings: OD615, 24 h, at 10 µM, stronger effect = higher value
[10] = Restrictive medium S. cerevisiae growth inhibition, OD615, pilot screen of yeast lifespan reduction project, restrictive growth control (AID 706;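 active = growth inhibition above a set limit, 3 SD over mean compound inhibition, in both replicates, cut at about 43% in these data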;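 note: modified DeaD lifespan yeast strain shifted to restrictive glucose medium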); settings: OD615, 48 h, at 10 µM, stronger effect = higher value
[11] = viability gain of MRP-1-high H69AR cells under doxorubicin, pilot screen, MRP-1 activator project, CellTiter-Glo, duplicate (AID 807;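 active = viability increase at or above a cutoff of the median across tested compounds plus 3 SD, cut at about 8.5% in these data, passing the limit was not always enough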;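 note: compound pretreatment 18-22 h then 72 h combined with doxorubicin; 0% = doxorubicin alone and 100% = vehicle without doxorubicin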); settings: H69AR viability with doxorubicin, CellTiter-Glo luminescence; at 10 µM; stronger effect = higher value
[12] = inhibitors of the yeast RAM network, pilot screen, dse1pr::URA3 reporter, 5-FOA selection (AID 869;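 active = inhibition over a set limit, the all-compound mean plus 3 SD, in both replicate runs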;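 note: 0% = DMSO wells with no growth and 100% = 10 µM 1-NA-PP1 with full growth; RAM network block rescues cells from 5-FOA so hits raise OD615 growth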); settings: S. cerevisiae dse1pr::URA3 5-FOA growth, OD615, 2 d; at 10 µM; stronger effect = higher value; strain carries analog-sensitive mutant Cbk1 kinase
[13] = RAM signaling pathway blockade in yeast – S. cerevisiae, Pdr1DBD-CYC8 efflux-inhibited sensitized strain, primary screen (AID 1298;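 active = RAM network inhibition above 8.4% in each of two replicates, 3 SD over the compound average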;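 note: 0% = DMSO untreated cells without growth and 100% = 10 µM 1-NA-PP1 full growth; higher means more yeast growth rescued from 5-FOA killing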); settings: S. cerevisiae cbk1-as DSE1-URA3 strain, 5-FOA growth OD615, 2 d; at 50 µM; stronger effect = higher value
[14] = growth suppression of beta-catenin knockout HCT116, pilot screen, human colon tumor cells (AID 823;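 active = cell viability at or below a set limit in both duplicate runs, the limit being the all-compound median minus 4 SD, cut at about 23% in these data, passing the limit was not always enough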;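 note: 0% = wells killed by 20 µM Hyamine and 100% = untreated DMSO cell wells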); settings: CellTiter-Glo, 60 h, at 10 µM, stronger effect = lower value
[15] = growth suppression of PTEN-deleted HCT116, pilot screen, cell-based, HCT116 clonal line, CellTiter-Glo (AID 824;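 active = viability at or below 27.92% in each of two runs, the all-compound median minus 4 SD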;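 note: 0% = 20 µM Hyamine control and 100% = vehicle cell control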); settings: 60 h, at 10 µM, stronger effect = lower value
[16] = H69AR cells + 2 uM doxorubicin, measured here: viability with 2 uM doxorubicin, stronger effect = lower value
[17] = H69AR cells, compound alone cytotoxicity

Sequence of Receptor tyrosine-protein kinase erbB-2 (Homo sapiens) (P04626 whole entry, looked up): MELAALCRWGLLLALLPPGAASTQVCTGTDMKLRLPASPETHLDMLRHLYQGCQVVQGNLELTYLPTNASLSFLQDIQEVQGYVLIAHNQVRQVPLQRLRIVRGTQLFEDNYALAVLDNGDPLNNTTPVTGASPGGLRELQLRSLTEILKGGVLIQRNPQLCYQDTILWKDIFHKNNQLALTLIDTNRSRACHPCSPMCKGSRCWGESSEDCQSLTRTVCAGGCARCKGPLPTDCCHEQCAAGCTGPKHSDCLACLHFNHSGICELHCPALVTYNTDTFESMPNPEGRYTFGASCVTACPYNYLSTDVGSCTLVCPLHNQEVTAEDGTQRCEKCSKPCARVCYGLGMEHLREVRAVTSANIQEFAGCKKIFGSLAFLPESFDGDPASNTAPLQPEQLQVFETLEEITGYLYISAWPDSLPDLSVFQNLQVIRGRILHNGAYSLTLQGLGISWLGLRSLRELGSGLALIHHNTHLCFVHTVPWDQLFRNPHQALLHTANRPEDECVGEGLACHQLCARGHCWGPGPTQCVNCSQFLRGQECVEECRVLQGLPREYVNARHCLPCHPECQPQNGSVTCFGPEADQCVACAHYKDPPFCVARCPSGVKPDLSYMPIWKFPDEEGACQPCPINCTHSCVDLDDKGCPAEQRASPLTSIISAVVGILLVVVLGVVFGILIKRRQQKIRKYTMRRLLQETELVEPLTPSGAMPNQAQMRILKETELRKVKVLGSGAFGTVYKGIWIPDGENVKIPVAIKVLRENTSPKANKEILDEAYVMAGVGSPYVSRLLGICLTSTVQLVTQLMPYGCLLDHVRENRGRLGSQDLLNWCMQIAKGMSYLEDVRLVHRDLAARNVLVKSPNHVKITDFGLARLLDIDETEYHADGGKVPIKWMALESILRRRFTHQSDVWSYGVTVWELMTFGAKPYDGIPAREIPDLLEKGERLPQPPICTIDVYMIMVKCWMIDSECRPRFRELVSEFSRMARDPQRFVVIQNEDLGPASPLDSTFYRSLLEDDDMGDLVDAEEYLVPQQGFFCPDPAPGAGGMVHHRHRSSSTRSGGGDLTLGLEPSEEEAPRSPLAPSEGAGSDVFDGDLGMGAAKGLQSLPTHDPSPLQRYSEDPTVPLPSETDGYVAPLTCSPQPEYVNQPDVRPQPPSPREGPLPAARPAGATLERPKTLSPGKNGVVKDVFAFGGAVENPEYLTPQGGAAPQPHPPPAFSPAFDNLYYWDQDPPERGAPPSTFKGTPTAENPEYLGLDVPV

| SMILES | viability [1] | Her2 level [2] | viability [3] | viability [4] | viability [5] | differential viability (reversal) ([6]; H69AR cells + 2 uM doxorubicin) | viability [6, 16] | viability [6, 17] | inhibition [7] | inhibition [8] | growth inhibition [9] | growth inhibition [10] | viability increase [11] | inhibition [12] | RAM network inhibition [13] | viability [14] | viability [15] |
| --- | --- | --- | --- | --- | --- | --- | --- | --- | --- | --- | --- | --- | --- | --- | --- | --- | --- |
| CCN(CC)c1ccc2cc(-c3nc4ccccc4[nH]3)c(=O)oc2c1 | 88% | 101% (inactive) | 88% (inactive) | 20.9% (active) | 3.43% (active) | -0.345% (inactive) | 3.78% | 3.43% | 0.13% (inactive) | -6.39% (inactive) | -3.73% (inactive) | -16.3% (inactive) | -7.61% (inactive) | -1.12% (inactive) | 0.92% (inactive) | – | – |
| N#CC1=C(N)Oc2cc(O)ccc2C1C1CCCCC1 (stereo not given) | 121% | 89.5% (inactive) | 121% (inactive) | 47.4% (inactive) | 12.2% (active) | -51.2% (inactive) | 63.4% | 12.2% | -1.17% (inactive) | 4.17% (inactive) | -0.885% (inactive) | -9.19% (inactive) | -5.63% (inactive) | 0.455% (inactive) | 3.93% (inactive) | – | – |
| CC1CC(C)CN(Cc2nc3c(c(=O)n(C)c(=O)n3C)n2Cc2ccccc2Cl)C1 (stereo not given) | 87.5% | 104% (inactive) | 87.5% (inactive) | 97.8% (inactive) | 89.5% (inactive) | – | – | – | -3.2% (inactive) | 0.67% (inactive) | 2.67% (inactive) | -4.42% (inactive) | -1.15% (inactive) | 0.655% (inactive) | 3.22% (inactive) | 102% (inactive) | 97.8% (inactive) |
| COc1ccc(-c2nnc3sc(C(C)N4C(=O)c5ccccc5C4=O)nn23)cc1 (stereo not given) | 84% | 111% (inactive) | 84% (inactive) | 96.8% (inactive) | 90.9% (inactive) | -9.99% (inactive) | 101% | 90.9% | 2.13% (inactive) | -2.67% (inactive) | – | 53.1% (active) | -2.35% (inactive) | 1.46% (inactive) | -1.51% (inactive) | 101% (inactive) | 96.5% (inactive) |
| COc1ccc(-n2ncc3c(N4CCN(c5cccc(C)c5C)CC4)ncnc32)cc1 | 88% | 79% (inactive) | 88% (inactive) | 11.3% (active) | 27.1% (active) | 5.39% (inactive) | 21.7% | 27.1% | -2.4% (inactive) | -2.17% (inactive) | -5% (inactive) | -6.91% (inactive) | -7.5% (inactive) | 1.51% (inactive) | 7.15% (inactive) | – | – |
| COc1cccc(-c2nc(CS(=O)(=O)CC(=O)Nc3cc(C)ccc3C)c(C)o2)c1 | 76% | 86.5% (inactive) | 76% (inactive) | 70.7% (inactive) | – | 15.3% (inactive) | 50.8% | 66.1% | -1.73% (inactive) | -4.1% (inactive) | -3.37% (inactive) | -3.22% (inactive) | -1.75% (inactive) | 3.55% (inactive) | 0.99% (inactive) | 98.4% (inactive) | 91.4% (inactive) |
| CCOC(=O)c1cc2c(=O)n3ccccc3nc2n(CC2CCCO2)c1=NC(C)=O (stereo not given) | 99% | 95.5% (inactive) | 99% (inactive) | 102% (inactive) | 81.1% (inactive) | – | – | – | -6.71% (inactive) | -2.22% (inactive) | -22.2% (inactive) | -17.4% (inactive) | 0.08% (inactive) | 0.525% (inactive) | 3.93% (inactive) | 97.6% (inactive) | 93.8% (inactive) |
| COC(=O)c1cn(NC(=O)c2cccnc2)c(=O)c2ccccc12 | 88% | 84% (inactive) | 88% (inactive) | 101% (inactive) | 103% (inactive) | 2.79% (inactive) | 100% | 103% | -7.26% (inactive) | 1.11% (inactive) | -2.23% (inactive) | 0.94% (inactive) | – | 0.92% (inactive) | 5.05% (inactive) | 101% (inactive) | 99% (inactive) |
| COc1ccc(NC(=O)CC2Sc3ncnn3C2=O)cc1 (stereo not given) | 109% | 80.5% (inactive) | 109% (inactive) | 88.3% (inactive) | 111% (inactive) | 27% (inactive) | 83.5% | 111% | 0.77% (inactive) | 4% (inactive) | – | 22.2% (inactive) | -3.8% (inactive) | 1.05% (inactive) | 6.37% (inactive) | 95.2% (inactive) | 104% (inactive) |
| Cn1c(SCC(=O)c2cc3ccccc3o2)nnc1-c1ccccc1 | 96.5% | 97.5% (inactive) | 96.5% (inactive) | 105% (inactive) | 84.3% (inactive) | 3.21% (inactive) | 81.1% | 84.3% | -6% (inactive) | 13.3% (inactive) | 10.3% (inactive) | – | -3.83% (inactive) | 1.88% (inactive) | 6.5% (inactive) | 97.9% (inactive) | 96.8% (inactive) |
| Cc1noc(/C=C/N(C)C)c1S(=O)(=O)N1CCCC(C(=O)NC2CCCCC2)C1 (stereo not given) | 99% | 99.5% (inactive) | 99% (inactive) | 75.7% (inactive) | 88.6% (inactive) | -16.5% (inactive) | 105% | 88.6% | -3.07% (inactive) | -3.5% (inactive) | 2.12% (inactive) | -9.03% (inactive) | – | 0.78% (inactive) | 5.71% (inactive) | 93% (inactive) | 88.4% (inactive) |
| C=CCn1c(COc2ccc(CC)cc2)nnc1SC/C(O)=C(\C#N)c1nc2ccccc2[nH]1 | 86.5% | 88% (inactive) | 86.5% (inactive) | 59.8% (inactive) | 106% (inactive) | -1.07% (inactive) | 107% | 106% | -0.92% (inactive) | -6% (inactive) | 1.15% (inactive) | 0.59% (inactive) | – | 2.46% (inactive) | 6.17% (inactive) | 92.6% (inactive) | 91.3% (inactive) |
| CN(C)c1ccc(NC(=O)Cn2cc3c(n2)CCCC3)cc1 | 77.5% | 67% (inactive) | 77.5% (inactive) | – | 74% (inactive) | -10.1% (inactive) | 84.1% | 74% | -4.13% (inactive) | -5% (inactive) | 11.9% (inactive) | 13.9% (inactive) | -2.45% (inactive) | 2% (inactive) | 1.84% (inactive) | 64.2% (inactive) | 62% (inactive) |
| CCOc1ccccc1NC(=O)C1CCCN(S(=O)(=O)c2cccc3cccnc23)C1 (stereo not given) | 108% | 94.5% (inactive) | 108% (inactive) | – | 78.1% (inactive) | -11.7% (inactive) | 89.8% | 78.1% | -6.13% (inactive) | 1.67% (inactive) | -4.4% (inactive) | -21% (inactive) | -3.58% (inactive) | 1.14% (inactive) | 4.95% (inactive) | 76.2% (inactive) | 71.9% (inactive) |
| Cc1ccc(C)c(N2CCN(CCCNC(=O)Cn3cc4c(n3)CCC(C)C4)CC2)c1 (stereo not given) | 90.5% | 78% (inactive) | 90.5% (inactive) | – | 26.6% (active) | -20.3% (inactive) | 46.9% | 26.6% | -1.54% (inactive) | -2.83% (inactive) | 6.12% (inactive) | 10.4% (inactive) | -6.04% (inactive) | 1.44% (inactive) | 0.11% (inactive) | 1.61% (active) | 2.81% (active) |
| Cc1ccccc1Cn1nc(C)c(NC(=O)c2noc3c2CCc2ccccc2-3)c1C | 126% | 61% (inactive) | 126% (inactive) | – | 98.4% (inactive) | 14% (inactive) | 84.4% | 98.4% | 5.77% (inactive) | -2.17% (inactive) | -6.68% (inactive) | 1.82% (inactive) | 10.6% (active) | 1.23% (inactive) | 6.54% (inactive) | 79.5% (inactive) | 85.2% (inactive) |
| Cc1ccc(C(=O)Nc2ccc(Cl)cn2)cc1S(=O)(=O)N1CCOCC1 | – | – | 90% (inactive) | 78.3% (inactive) | 81.5% (inactive) | -11.5% (inactive) | 93% | 81.5% | 0.39% (inactive) | 5% (inactive) | -3.23% (inactive) | 0.715% (inactive) | 1.52% (inactive) | 1.39% (inactive) | 5.97% (inactive) | 86.4% (inactive) | 79.9% (inactive) |
| CCOC(=O)CSC1=C(C#N)C(c2ccc(C)o2)CC(=O)N1 (stereo not given) | 98.5% | 83.5% (inactive) | 98.5% (inactive) | – | 26.6% (active) | -21.3% (inactive) | 47.9% | 26.6% | -4.4% (inactive) | -0.66% (inactive) | -8.58% (inactive) | 7.01% (inactive) | -5.31% (inactive) | 1.17% (inactive) | 0.15% (inactive) | 13.7% (active) | 14.7% (active) |
| CC1(C)CC2CC(C)(CN2S(=O)(=O)c2ccc(N)cc2)C1 (stereo not given) | – | – | 120% (inactive) | 99.6% (inactive) | 89.4% (inactive) | 8.43% (inactive) | 80.9% | 89.4% | -8.93% (inactive) | -8.36% (inactive) | -0.15% (inactive) | 8.29% (inactive) | -2.62% (inactive) | 0.505% (inactive) | 9.14% (inactive) | 88% (inactive) | 87.6% (inactive) |
